Assay [1] in a line: P. berghei load reduction in hepatocytes – cell-based, HepG2, luciferase luminescence, HepG2 viability, primary screen (AID 624349; in the data active = parasite load remaining mostly below about 12%, no sharp cut-off; inactive = mostly above about 10%;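 note: 100% = mean of DMSO negative control wells on the same plate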). The settings on record: P. berghei liver stage in HepG2, luciferase luminescence, concentration not given here; parasite load remaining: stronger effect = lower value; viability: measured here: HepG2 viability without parasites.
Assay [2] can be described thus: signal quenchers or enhancers, Cy5 substrate/SSB – biochemical, NIH Clinical Collection, E. coli SSB, artefact control for HCV NS3 helicase inhibitor project (AID 743268). The settings on record: Cy5-oligo bound E. coli SSB, fluorescence interference.
Assay [3] relates to Hepatitis C virus NS3 helicase. Description: blockers of NS3h binding to DNA – biochemical, fluorescence polarization, NIH Clinical Collection, primary screen (AID 743270). To be noted: NS3 helicase binding to Cy5-dT15 DNA, stronger effect = higher value, concentration not given here. A general note: Fluorescence polarisation rises when a labelled molecule tumbles more slowly, as on binding a larger partner.

Assay [4] concerns the target Single-stranded DNA-binding protein (Escherichia coli (strain K12)) (UniProt P0AGE0). Description: SSB-ssDNA binding inhibitors – biochemical, fluorescence polarization, NIH Clinical Collection, counter-screen for HCV NS3 helicase inhibitor project (AID 743271; in the data active = inhibition above about 28%). The settings on record: E. coli SSB-DNA binding, stronger effect = higher value, concentration not given here.
A short description of assay [5]: compounds distorting NS3 helicase fluorescence signal – biochemical, NIH Clinical Collection, artefact control for HCV NS3 helicase inhibitor project (AID 743272).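 Note: HCV NS3 helicase with a Cy5 labelled single stranded DNA probe.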 To be noted: fluorescence interference counterscreen, HCV NS3 helicase assay; stronger effect = lower value. (In general: The purpose of a counterscreen is to sort out artefacts and off-target activity.)
The test system of assay [6] is Neuropilin-2 / VEGF-C interaction (human). Description: small molecules blocking Neuropilin-2/VEGF-C interaction – biochemical, microplate binding format, z-score (AID 743281). To be noted: microplate NRP2/VEGF-C binding assay; stronger effect = lower value.
A short description of assay [7]: Wnt pathway potentiators raising nuclear beta-catenin – imaging, WNT3A-conditioned medium, mouse C2C12, NPC library, primary screen (AID 1117326; in the data active = nuclear beta-catenin stimulation mostly above about 4.2%, no sharp cut-off; inactive = mostly below about 10%). The settings on record: stronger effect = higher value.
The nature of assay [8]: liver-stage malaria parasite load reduction – cell-based, known kinase inhibitor set, luminescence, hepatoma host viability (AID 624392).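 Note: infected cells incubated roughly two days before readout.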 To be noted: Plasmodium liver stage in hepatoma cells, luciferase luminescence, concentration not given here; liver cell % of control: measured here: host liver cell viability; parasite % of control: stronger effect = lower value.

Where “and” joins values, the source holds several entries; their conditions need not be identical. Equal values may be shown once. Calls of active or inactive are those of the source. Unless noted, the rule behind the calls is not given here.

What is called viability is a read-out of living cells in per cent, often relative to untreated cells. Usually inhibition stands for the drop in the measured response relative to a control, in per cent. Turning to `O=c1c(-c2ccccc2)c1-c1ccccc1`, in assay [1], the parasite load remaining is 7.97% (inactive). Besides, in assay [1], the viability stood at 65.5%. The fluorescence ratio in assay [2] is 0.98 (inactive); in assay [5], 0.79 (active). For the same compound, the inhibition in assay [3] was -0.4% (inactive); in assay [4] it was 1.44% (inactive). Moreover, the z-score in assay [6] is -0.326 (inactive). Further, the nuclear beta-catenin stimulation in assay [7] (at 10 µM) is 40.6% (active); in assay [7] (stimulation, at 2 µM) it was 22.6%.

Consider `Cc1ccc(NC(=O)c2ccc(CN3CCN(C)CC3)cc2)cc1Nc1nccc(-c2cccnc2)n1`, for which, in assay [1], the parasite load remaining is 17.1% (inactive) and 60.3% (inactive); the viability was 65.9% and 227%. Also, in assay [6], the z-score was -0.734 (inactive). Moreover, the nuclear beta-catenin stimulation in assay [7] (at 10 µM) was 7.1% (inactive). Further, in assay [7] (stimulation, at 2 µM), the nuclear beta-catenin stimulation is -0.1%.

As to `CC(Oc1c(Cl)cccc1Cl)C1=NCCN1` (configuration not stated), the parasite load remaining in assay [1] was 53.2% (inactive) and 28% (inactive). Also, the viability in assay [1] was 69% and 138%. Besides, the fluorescence ratio in assay [2] was 0.98 (inactive); in assay [5], 0.95 (inactive). Moreover, the inhibition in assay [3] is -8.08% (inactive); in assay [4], -3.54% (inactive). Moreover, in assay [6], the z-score was 0.439 (inactive). The nuclear beta-catenin stimulation was -2.3% (inactive) in assay [7] (at 10 µM) and 0.3% in assay [7] (stimulation, at 2 µM).

For the compound `COC1=C(OC)C(=O)C(CCCCCCCCCCO)=C(C)C1=O`, in assay [1], the parasite load remaining was 97.9% (inactive) and 55.5% (inactive). Moreover, the viability in assay [1] is 71.1% and 140%. In addition, the fluorescence ratio in assay [2] and in assay [5] was 0.94 (inactive) each time. For the same compound, the inhibition in assay [3] was -2.77% (inactive); in assay [4] it was 2.98% (inactive). In addition, the z-score in assay [6] was -0.18 (inactive). The nuclear beta-catenin stimulation was -0.4% (inactive) in assay [7] (at 10 µM) and -1.8% in assay [7] (stimulation, at 2 µM).

With `CC1(C)S[C@@H]2[C@H](N=CN3CCCCCC3)C(=O)N2[C@H]1C(=O)O`, the parasite load remaining in assay [1] was 101% (inactive). Moreover, the viability in assay [1] came to 79.6%. The fluorescence ratio in assay [2] is 1.06 (inactive); in assay [5], 1.04 (inactive). Besides, the values for the inhibition in assay [3] and in assay [4] were -1.98% (inactive) and -4.72% (inactive), respectively. In assay [6], the z-score is -0.418 (inactive). In addition, the nuclear beta-catenin stimulation was 0.4% (inactive) in assay [7] (at 10 µM) and 0.8% in assay [7] (stimulation, at 2 µM).

Turning to `C[C@H]1COc2c(C3(N)CC3)c(F)cc3c(=O)c(C(=O)O)cn1c23`, the parasite load remaining in assay [1] is 143% (inactive) and 21.7% (inactive). Besides, the viability in assay [1] was 89.8% and 67.5%. The fluorescence ratio in assay [2] was 1.05 (inactive); in assay [5], 1.02 (inactive). In addition, the inhibition was 5.15% (inactive) in assay [3] and -0.1% (inactive) in assay [4]. In addition, the z-score in assay [6] was 0.653 (inactive). Moreover, the nuclear beta-catenin stimulation in assay [7] (at 10 µM) is 1.2% (inactive); in assay [7] (stimulation, at 2 µM), 0.2%.

Turning to `CN(C)CC/C=C1/c2ccccc2COc2ccc(CC(=O)O)cc21`, the parasite load remaining in assay [1] is 66.3% (inactive) and 36.6% (inactive). Further, the viability in assay [1] was 81.2% and 101%. Further, the fluorescence ratio in assay [2] was 0.96 (inactive); in assay [5], 0.94 (inactive). Moreover, the inhibition is -6.33% (inactive) in assay [3] and -3.54% (inactive) in assay [4]. Besides, the z-score in assay [6] was -0.65 (inactive). In addition, the nuclear beta-catenin stimulation was -0.9% (inactive) in assay [7] (at 10 µM) and 0.1% in assay [7] (stimulation, at 2 µM).

For the compound `CCCc1nc(C)c2c(=O)[nH]c(-c3cc(S(=O)(=O)N4CCN(CC)CC4)ccc3OCC)nn12`, in assay [1], the parasite load remaining was 37.6% (inactive) and 31.5% (inactive) and 37.1% (inactive). Further, in assay [1], the viability is 202% and 68.7% and 126%. The fluorescence ratio is 0.94 (inactive) in assay [2] and 0.93 (inactive) in assay [5]. Further, the inhibition was -13.3% (inactive) in assay [3] and -1.97% (inactive) in assay [4]. Besides, the compound was called inactive in assay [6]. The nuclear beta-catenin stimulation in assay [7] (at 10 µM) was 0.1% (inactive); in assay [7] (stimulation, at 2 µM), -1%.

Take `Clc1ccc2c(c1)CCc1cccnc1C2=C1CCNCC1`: in assay [1], the parasite load remaining is 48.1% (inactive) and 27.5% (inactive) and 15.2% (inactive). Further, the viability in assay [1] was 92% and 56.9% and 74%. The fluorescence ratio in assay [2] and in assay [5] was 1 (inactive) in each case. The inhibition in assay [3] was -2.84% (inactive); in assay [4] it was -3.54% (inactive). For the same compound, in assay [6], the z-score is 1.87 (inactive). For the same compound, the nuclear beta-catenin stimulation was 0.3% (inactive) in assay [7] (at 10 µM) and -0.9% in assay [7] (stimulation, at 2 µM).

Take `COc1cc(C(=O)NC2CCCNC2)cc(OC)c1OC` (configuration not stated): the parasite load remaining in assay [1] was 134% (inactive). The viability in assay [1] stood at 80.6%. The fluorescence ratio in assay [2] was 1 (inactive); in assay [5] it was 0.98 (inactive). Also, the inhibition is 2.77% (inactive) in assay [3] and 2.98% (inactive) in assay [4]. The z-score in assay [6] was -0.315 (inactive). Further, the nuclear beta-catenin stimulation in assay [7] (at 10 µM) is 22.4% (inactive); in assay [7] (stimulation, at 2 µM), 2.8%.

In the case of `O=C1CC2(CCCC2)CC(=O)N1CCNCC1COc2ccccc2O1` (configuration not stated), the parasite load remaining in assay [1] was 46.8% (inactive). The viability in assay [1] was found to be 69.1%. Further, the fluorescence ratio in assay [2] and in assay [5] was 0.98 (inactive) throughout. Further, the inhibition in assay [3] is -8.95% (inactive); in assay [4], -4.33% (inactive). Besides, the z-score in assay [6] is 0.317 (inactive). For the same compound, the nuclear beta-catenin stimulation in assay [7] (at 10 µM) was 0.9% (inactive); in assay [7] (stimulation, at 2 µM), 0.6%.

For `CC[C@@]1(O)C(=O)OCc2c1cc1n(c2=O)Cc2cc3c(CN(C)C)c(O)ccc3nc2-1`, the fluorescence ratio in assay [2] was 1.05 (inactive); in assay [5], 1.02 (inactive). In addition, the inhibition in assay [3] was 1.98% (inactive); in assay [4], 3.75% (inactive). Besides, in assay [6], the z-score was 1.52 (inactive). The nuclear beta-catenin stimulation in assay [7] (at 10 µM) was 55.8% (active); in assay [7] (stimulation, at 2 µM) it was 20.6%.

In the case of `COc1cc2c(N3CCN(C(=O)Nc4ccc(OC(C)C)cc4)CC3)ncnc2cc1OCCCN1CCCCC1`, in assay [8], the liver cell % of control was 61.6% and 84.6% and 95.9%; the parasite % of control is 32.5% (inactive) and 57.6% (inactive) and 55.2% (inactive). Further, the nuclear beta-catenin stimulation in assay [7] (at 10 µM) is 1.7% (inactive). Moreover, in assay [7] (stimulation, at 2 µM), the nuclear beta-catenin stimulation is -1.8%.

As to `COC(=O)C1=C(C)NC(C)=C(C(=O)OCC(C)C)C1c1ccccc1[N+](=O)[O-]` (configuration not stated), the fluorescence ratio in assay [2] is 0.95 (inactive); in assay [5], 0.91 (inactive). Moreover, the inhibition is 4.36% (inactive) in assay [3] and -0.87% (inactive) in assay [4]. The z-score in assay [6] was -0.886 (inactive). The nuclear beta-catenin stimulation in assay [7] (at 10 µM) is 6% (inactive); in assay [7] (stimulation, at 2 µM) it was 3.3%.

On to `CN1CCN(c2c(F)cc3c(=O)c(C(=O)O)cn4c3c2SCC4)CC1`, for which, in assay [1], the parasite load remaining is 99.2% (inactive) and 24.3% (inactive). In addition, in assay [1], the viability was 91.2% and 66%. Besides, the fluorescence ratio was 1.04 (inactive) in assay [2] and 0.99 (inactive) in assay [5]. The inhibition in assay [3] is -4.36% (inactive); in assay [4], -3.18% (inactive). The compound was called inactive in assay [6]. In addition, the nuclear beta-catenin stimulation is 1.2% (inactive) in assay [7] (at 10 µM) and -0.2% in assay [7] (stimulation, at 2 µM).
